Assays:
Test in all cases: DAPPL (digital affinity profiling via proximity ligation, sequencing); 10 mM Tris-HCl pH 7.5, 50 mM NaCl, 1 mM DTT, 4% glycerol, room temperature, 30 min; GST-TFs on glutathione beads, 16-mer random dsDNA library, 0.1% formaldehyde crosslink after washing; high values mean tight binding
Conditions in all cases: protein: recombinant; tags: N-terminal GST; dsDNA, one strand shown
[1] = biological target: T1, ERF (Homo sapiens, UniProt P50548 1-548)
T1 sequence: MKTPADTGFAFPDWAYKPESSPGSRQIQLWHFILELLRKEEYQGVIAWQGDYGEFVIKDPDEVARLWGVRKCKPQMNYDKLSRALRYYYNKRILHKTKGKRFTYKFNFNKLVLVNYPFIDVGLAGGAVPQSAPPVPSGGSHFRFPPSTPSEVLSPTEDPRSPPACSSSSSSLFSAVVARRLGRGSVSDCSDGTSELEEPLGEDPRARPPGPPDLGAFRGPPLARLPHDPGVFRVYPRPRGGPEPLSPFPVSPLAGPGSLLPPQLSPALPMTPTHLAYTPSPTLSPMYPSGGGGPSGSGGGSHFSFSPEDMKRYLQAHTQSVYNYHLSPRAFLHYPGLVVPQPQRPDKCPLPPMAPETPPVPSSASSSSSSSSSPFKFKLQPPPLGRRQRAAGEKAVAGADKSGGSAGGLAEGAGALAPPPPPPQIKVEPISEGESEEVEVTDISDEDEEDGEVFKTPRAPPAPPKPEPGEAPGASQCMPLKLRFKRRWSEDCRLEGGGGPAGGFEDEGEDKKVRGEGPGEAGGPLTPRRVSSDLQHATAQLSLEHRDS
Summary of the method: (§1)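 Human transcription factors carrying a GST fusion were produced in yeast, bound to glutathione beads, tagged with DNA barcodes and pooled together with a tag-only sample. Each pool was held with 200 nmole of a random double-stranded 16-mer DNA library in Tris/NaCl/DTT/glycerol buffer for 30 min at room temperature, then washed, crosslinked in 0.1% formaldehyde, proximity-ligated with BsaI/T4 ligase (1 h, 37 °C), PCR-amplified and sequenced on an Illumina NextSeq500. Binding signal is the read frequency of each hexamer for a given factor divided by its frequency in the tag-only sample.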

[2] = biological target: T2, ETV3L (Homo sapiens, UniProt Q6ZN32 1-361)
T2 sequence: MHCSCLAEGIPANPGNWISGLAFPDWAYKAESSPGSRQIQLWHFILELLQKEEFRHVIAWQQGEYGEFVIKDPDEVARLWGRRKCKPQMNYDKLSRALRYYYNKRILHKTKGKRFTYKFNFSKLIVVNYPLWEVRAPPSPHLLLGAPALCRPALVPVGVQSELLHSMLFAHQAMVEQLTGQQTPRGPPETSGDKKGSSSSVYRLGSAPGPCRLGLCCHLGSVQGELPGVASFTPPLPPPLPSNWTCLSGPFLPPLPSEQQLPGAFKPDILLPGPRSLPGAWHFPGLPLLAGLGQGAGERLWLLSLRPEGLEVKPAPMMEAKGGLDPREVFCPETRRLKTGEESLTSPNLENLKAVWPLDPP
Summary of the method: as §1

[3] = biological target: T3, ETS2 (Homo sapiens, UniProt P15036 1-469)
T3 sequence: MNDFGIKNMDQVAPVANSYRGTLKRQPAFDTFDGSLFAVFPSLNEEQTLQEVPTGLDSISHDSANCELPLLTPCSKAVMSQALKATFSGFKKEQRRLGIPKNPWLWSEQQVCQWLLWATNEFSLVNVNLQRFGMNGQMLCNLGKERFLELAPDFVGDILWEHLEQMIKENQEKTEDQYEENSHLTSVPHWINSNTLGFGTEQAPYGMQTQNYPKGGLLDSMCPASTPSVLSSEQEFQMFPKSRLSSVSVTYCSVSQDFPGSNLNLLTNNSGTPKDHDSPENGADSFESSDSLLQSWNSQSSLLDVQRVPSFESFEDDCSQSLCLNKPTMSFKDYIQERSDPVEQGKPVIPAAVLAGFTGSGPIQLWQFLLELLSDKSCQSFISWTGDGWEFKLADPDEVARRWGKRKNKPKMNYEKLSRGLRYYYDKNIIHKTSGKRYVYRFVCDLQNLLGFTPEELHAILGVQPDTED
Summary of the method: as §1

[4] = biological target: T4, SPDEF (Homo sapiens, UniProt O95238 1-335)
T4 sequence: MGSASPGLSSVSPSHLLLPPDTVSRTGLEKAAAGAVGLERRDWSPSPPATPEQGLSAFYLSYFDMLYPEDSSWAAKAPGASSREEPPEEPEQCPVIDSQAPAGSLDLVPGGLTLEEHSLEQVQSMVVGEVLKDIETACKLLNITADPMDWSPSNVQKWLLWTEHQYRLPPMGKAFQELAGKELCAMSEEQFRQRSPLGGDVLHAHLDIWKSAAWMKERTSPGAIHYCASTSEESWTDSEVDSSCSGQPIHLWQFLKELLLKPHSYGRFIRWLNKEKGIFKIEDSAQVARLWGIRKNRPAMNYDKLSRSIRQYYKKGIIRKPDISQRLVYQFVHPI
Summary of the method: as §1

[5] = biological target: T5, ETV7 (Homo sapiens, UniProt Q9Y603 1-341)
T5 sequence: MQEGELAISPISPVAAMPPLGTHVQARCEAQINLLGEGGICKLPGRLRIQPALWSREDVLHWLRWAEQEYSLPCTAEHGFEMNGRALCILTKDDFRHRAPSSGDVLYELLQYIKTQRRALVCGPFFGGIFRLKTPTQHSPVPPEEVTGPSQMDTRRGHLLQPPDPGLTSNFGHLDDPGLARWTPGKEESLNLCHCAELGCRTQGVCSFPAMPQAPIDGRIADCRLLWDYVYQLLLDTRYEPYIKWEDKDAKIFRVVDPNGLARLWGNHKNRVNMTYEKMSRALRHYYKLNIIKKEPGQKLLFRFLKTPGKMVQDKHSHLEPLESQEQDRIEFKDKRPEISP
Summary of the method: as §1

[6] = biological target: T6, ELF5 (Homo sapiens, UniProt Q9UKW6-2 1-255)
T6 sequence: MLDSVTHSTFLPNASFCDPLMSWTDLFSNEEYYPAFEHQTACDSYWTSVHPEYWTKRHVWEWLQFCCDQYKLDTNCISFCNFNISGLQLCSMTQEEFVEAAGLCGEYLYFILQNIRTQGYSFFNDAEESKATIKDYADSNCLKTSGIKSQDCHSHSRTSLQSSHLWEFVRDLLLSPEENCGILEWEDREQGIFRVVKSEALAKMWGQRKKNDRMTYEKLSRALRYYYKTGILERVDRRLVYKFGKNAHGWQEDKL
Summary of the method: as §1

[7] = biological target: T7, ETV3 (Homo sapiens, UniProt P41162-2 1-143)
T7 sequence: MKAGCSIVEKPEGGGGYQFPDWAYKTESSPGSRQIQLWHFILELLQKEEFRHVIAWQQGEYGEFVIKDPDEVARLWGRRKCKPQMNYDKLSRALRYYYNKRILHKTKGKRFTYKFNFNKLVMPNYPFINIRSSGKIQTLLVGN
Summary of the method: as §1

[8] = biological target: ETV6 (Homo sapiens, UniProt P41212 1-452)
Sequence of ETV6 (P41212 whole entry): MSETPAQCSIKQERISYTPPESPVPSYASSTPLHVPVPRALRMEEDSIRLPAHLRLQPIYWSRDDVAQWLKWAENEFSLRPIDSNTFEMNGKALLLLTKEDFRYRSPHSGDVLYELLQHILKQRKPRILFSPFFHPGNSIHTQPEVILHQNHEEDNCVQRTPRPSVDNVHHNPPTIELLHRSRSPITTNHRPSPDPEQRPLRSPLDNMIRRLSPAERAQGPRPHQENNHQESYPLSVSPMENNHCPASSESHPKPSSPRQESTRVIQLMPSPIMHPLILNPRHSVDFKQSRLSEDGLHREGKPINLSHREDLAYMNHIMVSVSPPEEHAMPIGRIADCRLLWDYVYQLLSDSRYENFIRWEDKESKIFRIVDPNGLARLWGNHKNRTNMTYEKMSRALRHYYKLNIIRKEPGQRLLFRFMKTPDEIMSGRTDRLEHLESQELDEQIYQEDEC
Summary of the method: as §1

Row | Sequence | binding signal [1] | binding signal [2] | binding signal [3] | binding signal [4] | binding signal [5] | binding signal [6] | binding signal [7] | binding signal [8]
1 | TGTTTC | 1.86 fold enrichment (6-mer frequency, TF over GST control) | 1.84 fold enrichment (6-mer frequency, TF over GST control) | 1.79 fold enrichment (6-mer frequency, TF over GST control) | 1.81 fold enrichment (6-mer frequency, TF over GST control) | 1.89 fold enrichment (6-mer frequency, TF over GST control) | 2.08 fold enrichment (6-mer frequency, TF over GST control) | 1.83 fold enrichment (6-mer frequency, TF over GST control) | 1.95 fold enrichment (6-mer frequency, TF over GST control)
2 | ATGCCT | 1.42 fold enrichment (6-mer frequency, TF over GST control) | 1.28 fold enrichment (6-mer frequency, TF over GST control) | 1.43 fold enrichment (6-mer frequency, TF over GST control) | 1.41 fold enrichment (6-mer frequency, TF over GST control) | 1.26 fold enrichment (6-mer frequency, TF over GST control) | 1.34 fold enrichment (6-mer frequency, TF over GST control) | 1.4 fold enrichment (6-mer frequency, TF over GST control) | 1.29 fold enrichment (6-mer frequency, TF over GST control)
3 | ATTATT | 1.11 fold enrichment (6-mer frequency, TF over GST control) | 1.17 fold enrichment (6-mer frequency, TF over GST control) | 1.16 fold enrichment (6-mer frequency, TF over GST control) | 1.11 fold enrichment (6-mer frequency, TF over GST control) | 1.25 fold enrichment (6-mer frequency, TF over GST control) | 1.15 fold enrichment (6-mer frequency, TF over GST control) | 1.18 fold enrichment (6-mer frequency, TF over GST control) | 1.13 fold enrichment (6-mer frequency, TF over GST control)
4 | ATATCG | 1.23 fold enrichment (6-mer frequency, TF over GST control) | 1.23 fold enrichment (6-mer frequency, TF over GST control) | 1.17 fold enrichment (6-mer frequency, TF over GST control) | 1.26 fold enrichment (6-mer frequency, TF over GST control) | 1.16 fold enrichment (6-mer frequency, TF over GST control) | 1.1 fold enrichment (6-mer frequency, TF over GST control) | 1.14 fold enrichment (6-mer frequency, TF over GST control) | 1.09 fold enrichment (6-mer frequency, TF over GST control)
5 | AGCAAT | 1.1 fold enrichment (6-mer frequency, TF over GST control) | 1.03 fold enrichment (6-mer frequency, TF over GST control) | 1.1 fold enrichment (6-mer frequency, TF over GST control) | 1.04 fold enrichment (6-mer frequency, TF over GST control) | 1.25 fold enrichment (6-mer frequency, TF over GST control) | 1.08 fold enrichment (6-mer frequency, TF over GST control) | 1.18 fold enrichment (6-mer frequency, TF over GST control) | 1.14 fold enrichment (6-mer frequency, TF over GST control)
6 | AACTAA | 1.36 fold enrichment (6-mer frequency, TF over GST control) | 1.25 fold enrichment (6-mer frequency, TF over GST control) | 1.4 fold enrichment (6-mer frequency, TF over GST control) | 1.31 fold enrichment (6-mer frequency, TF over GST control) | 1.33 fold enrichment (6-mer frequency, TF over GST control) | 1.38 fold enrichment (6-mer frequency, TF over GST control) | 1.29 fold enrichment (6-mer frequency, TF over GST control) | 1.42 fold enrichment (6-mer frequency, TF over GST control)
7 | AAACCA | 1.16 fold enrichment (6-mer frequency, TF over GST control) | 1.18 fold enrichment (6-mer frequency, TF over GST control) | 1.17 fold enrichment (6-mer frequency, TF over GST control) | 1.1 fold enrichment (6-mer frequency, TF over GST control) | 1.2 fold enrichment (6-mer frequency, TF over GST control) | 1.13 fold enrichment (6-mer frequency, TF over GST control) | 1.15 fold enrichment (6-mer frequency, TF over GST control) | 1.21 fold enrichment (6-mer frequency, TF over GST control)
